# Bfl-1 A1 inh: caspase 3/7 activation in MEF A1-2A-BIM cells, primary screen, A1 inhibitor project, cell-based, luminescence, HTS; Caspase-Glo 3/7 luminescence, 3 h; percent of clofoctol response, vehicle zero; caspase activation, % (no concentration beside the values); 0.066% of 330,000 active; AID 2462, 2010;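 active means over half of replicate activation scores above 10%, or exactly half above 10 with the replicate mean above 10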
# NALP3 yeast inh: NALP3 inflammasome inhibitors in reconstituted yeast, primary screen, luminescence, uHTS; Yeast reconstituted NLRP3/ASC/caspase-1, beta-gal luminescence, 24 h; inhibition, % at 10 µM; 0.39% of 330,000 active;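 active means inhibition of 50% or more; inactive means inhibition below 50%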;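 further: plate controls were induced DMSO wells for no effect and uninduced yeast grown without galactose for full effect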
# SUMO Mot1 rescue: yeast Mot1-301 growth rescue at high temperature, primary screen, SUMOylation pathway inhibitor project, S. cerevisiae, ATP luminescence, 38.5C. 1% of 320,000 active. growth rescue, % at 18.8 µM. S. cerevisiae Mot1-301 growth rescue; percent above DMSO median, 100 means doubled;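 active means every valid replicate shows activation above 250% relative to neutral control wells; inactive means the rest, any valid replicate at or below 250%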;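 further: OY570 slx delta 5 strain wells were the positive control but not used for scaling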
# CHT block: inhibitors of human choline transporter CHT. High affinity choline transporter 1 (Homo sapiens), Q9GZV3. CHT-expressing cells, membrane potential dye, choline response; active compounds read low. B-score at 10 µM. 0.86% of 310,000 active;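 active means B-score over 3 SD under the library average, and starting fluorescence ratio not unusually high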;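 further: choline stimulus applied at its EC90 after an EC20 pre-addition; B-score computed on integrated fluorescence ratio after choline addition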
# Target sequence (Q9GZV3 whole entry, looked up): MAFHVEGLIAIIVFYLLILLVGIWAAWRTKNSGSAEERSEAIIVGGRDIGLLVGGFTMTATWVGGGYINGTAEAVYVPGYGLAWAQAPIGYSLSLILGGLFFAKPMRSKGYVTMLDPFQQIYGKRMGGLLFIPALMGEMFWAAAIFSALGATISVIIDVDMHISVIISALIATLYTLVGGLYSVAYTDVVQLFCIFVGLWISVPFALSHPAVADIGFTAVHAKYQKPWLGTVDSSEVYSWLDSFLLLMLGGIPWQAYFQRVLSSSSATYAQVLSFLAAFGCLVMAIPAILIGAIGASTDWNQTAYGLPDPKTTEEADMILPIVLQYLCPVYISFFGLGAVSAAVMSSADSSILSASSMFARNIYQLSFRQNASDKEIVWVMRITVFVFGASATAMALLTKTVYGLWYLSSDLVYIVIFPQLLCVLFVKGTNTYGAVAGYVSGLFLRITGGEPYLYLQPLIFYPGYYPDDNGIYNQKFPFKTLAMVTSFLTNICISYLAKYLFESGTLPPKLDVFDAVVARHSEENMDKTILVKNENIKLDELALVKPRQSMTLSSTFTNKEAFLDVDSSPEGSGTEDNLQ
# CHT allo act: CHT positive allosteric modulators, primary screen, cell-based, membrane potential dye, choline EC20 | B-score at 10 µM | High affinity choline transporter 1 (Homo sapiens), Q9GZV3 | AID 488977, 2010 | CHT-expressing cells; active compounds read high; LV-AA mutant CHT in HEK293 cells | 0.49% of 310,000 active;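 active means initial fluorescence not abnormally high and integrated response B-score, plate-corrected, over 3 SD above library mean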
# NALP1 inh: NALP1 inflammasome inhibitors in reconstituted yeast, colorimetric, S. cerevisiae, triplicate retest; S. cerevisiae NALP1/ASC/caspase-1 growth, X-gal OD620, 72 h; inhibition, % at 10 µM; 0.61% of 280,000 active; in the data active means inhibition mostly above about 24%, no sharp cut-off; inactive means mostly below about 32%
# Starred values were filed as active, the others as inactive; i = inactive; nt = not tested or not shown; + = active, no number. In the library only some 3% were active in any assay of this set; here they are far more common.
SMILES,Bfl-1 A1 inh,NALP3 yeast inh,SUMO Mot1 rescue,CHT block,CHT allo act,NALP1 inh
Cc1ccc(C(=O)N2CCN(c3ccccn3)CC2)cc1[N+](=O)[O-],0.3,5.1,-19.4,i,i,0.7
COc1ccc(CNC(=O)COC(=O)C2CCC(C(C)(C)C)CC2)cc1 (centres undefined),1.3,21.6,-7.5,i,i,25.7
O=C(O)Cn1cc(/C=N/NC(=O)c2cc3cc(Br)ccc3o2)c2ccccc21,0.1,7.6,+,i,i,nt
Cc1cccc(NC(=O)/C(C#N)=C/c2cn(CC(=O)NCc3ccco3)c3ccccc23)c1,52.6*,nt,-18.0,i,i,25.3
Cc1cc(OCC(=O)Nc2ccc(CN3CCOCC3)cc2)c2c(C)c(C)c(=O)oc2c1,0.3,8.0,305.1*,i,i,5.9
CC(Sc1nnc(COc2ccc(Cl)cc2)o1)C(=O)Nc1ccc(N2CCOCC2)cc1 (centres undefined),nt,9.8,nt,nt,nt,nt
NS(=O)(=O)c1cccc(NC(=O)COC(=O)Cc2n[nH]c(=O)c3ccccc23)c1,-0.3,12.5,-10.4,nt,nt,nt
Cc1ccc(CNC(N)=S)cc1,-0.7,0.7,5.3,i,i,17.4
CCN1C(=O)N(S(=O)(=O)C(F)(F)F)[C@@H](c2ccccc2)C(C(=O)OC)=C1C,0.9,1.3,-4.7,i,i,-3.0
O=[N+]([O-])c1ccccc1Oc1ccc(S(=O)(=O)N2CCOCC2)cc1,-0.6,9.6,-2.2,nt,nt,nt
Cc1cc(C(=O)COC(=O)c2ccc(Cl)c(S(N)(=O)=O)c2)c(C)n1CC1CCCO1 (centres undefined),-0.9,3.6,331.0*,i,i,nt
CC1(C)C(=O)Nc2ccccc2N1C(=O)COC(=O)Cc1ccccc1F,1.9,-1.3,-6.7,nt,nt,nt
CCN(Cc1ccccc1)C1CCN(Cc2ccc(SC)cc2)CC1,1.1,26.2,229.5,i,i,27.8*
CC1CCc2c(sc3ncn(CC(=O)N=Nc4c(O)[nH]c5ccccc45)c(=O)c23)C1 (centres undefined),0.8,8.0,23.6,i,i,nt
CCCCNC(=O)c1ccc(Cn2c(=S)[nH]c3c([nH]c4ccc(OC)cc43)c2=O)cc1,50.9*,14.7,-1.8,i,i,2.9
Cc1ccc2nc(Cl)c3nnnn3c2c1,0.5,25.8,381.6*,i,i,15.2
CCOC(=O)C(=CNNc1c(C)csc1C(=O)OC)C(=O)OCC,0.4,9.0,-18.1,i,i,31.6
O=C(CS(=O)(=O)c1ccccc1)N(CCCN1CCOCC1)c1nc2c(F)cccc2s1,3.0,4.8,348.7*,i,i,nt
CCOC(=O)N1CCN(C2=Nc3cccc4cccc2c34)CC1,0.3,15.3,5.3,-7.09*,i,18.3
CC1=C(C(=O)OCc2ccccc2)C(c2ccc3c(c2)OCO3)NC(=O)N1CCCC(=O)O (centres undefined),-0.4,5.7,-7.8,i,i,nt
CCCCc1cc(=O)oc2cc(OCC(=O)N[C@@H](Cc3ccccc3)C(=O)O)ccc12,-0.3,22.0,523.0*,i,i,13.1
CC1=CC(C)(C)Nc2ccc(OC(=O)CN3C(=O)c4ccccc4C3=O)cc21,0.3,8.8,12.3,i,i,64.2*
COc1cc(/C=C(\NC(=O)c2ccccc2)C(=O)N2CC3CC(C2)c2cccc(=O)n2C3)cc(OC)c1OC (centres undefined),-0.4,-8.0,+,i,i,nt
Cn1c(COc2ccccc2O)[n+](C)c2ccccc21,1.1,0.8,-6.3,i,i,-2.3
CCc1ccc(C(C)NC(=S)NCc2ccc(F)cc2)cc1 (centres undefined),-0.6,29.6,14.9,i,i,11.4
SMILES,Bfl-1 A1 inh,NALP3 yeast inh,SUMO Mot1 rescue,CHT block,CHT allo act,NALP1 inh
CN(C(=O)Nc1ccc(C(C)(C)C)cc1)C1CCCCC1,-0.2,6.7,-0.9,i,i,-3.2
O=C(CCN1CCN(Cc2ccccc2)CC1)NNC(=O)Nc1cccc([N+](=O)[O-])c1,0.3,22.1,14.2,i,i,25.7*
COc1ccc(-c2noc(CSc3nnc(-c4ccccc4)n3C)n2)cc1,0.0,21.7,5.2,i,i,3.0
CNC(=O)CSCc1cnn(-c2ccccc2)c1-n1cccc1,0.1,8.1,7.7,i,i,41.2*
CC(C)c1nc2cc(C(=O)N3CCN(c4cnccn4)CC3)ccc2o1,0.0,0.0,-3.8,i,i,6.6
CCCn1c(NC(=O)CN2C(=O)NC3(CCCCC3)C2=O)nc2ccccc21,0.2,7.9,22.0,i,i,nt
Cc1ccc(C(=O)N2CCN(c3ccccc3Cl)CC2)cc1[N+](=O)[O-],0.0,10.9,0.9,i,i,38.3*
N=C1C(c2nc3ccccc3c(=O)[nH]2)=C(O)CN1c1ccccc1,nt,nt,nt,nt,nt,37.8*
CC1CCc2cc(F)cc3c(=O)c(C(=O)O)cn1c23 (centres undefined),0.3,11.0,-13.6,i,i,102.3*
COc1ccc(/C=C2\N=C(C)OC2=O)cc1[N+](=O)[O-],1.7,2.2,7.2,i,i,39.1*
COc1ccc(C(=O)CCC(=O)Nc2cccnc2)cc1OC,-0.4,12.2,-5.5,i,i,-12.0
CC/C(C)=N/Nc1cccc([N+](=O)[O-])c1,0.4,16.0,275.4*,i,i,29.5
CCN(CC)S(=O)(=O)c1ccc(/C=C/C(=O)OCC(=O)NCc2cccs2)cc1,1.5,9.3,-6.1,nt,nt,nt
O=C(COC(=O)CCNS(=O)(=O)c1ccccc1)NC(=O)c1ccccc1,-0.2,5.6,4.7,i,i,nt
O=C(NNC(=O)c1ccccc1C(=O)O)c1ccc(-c2ccccc2)cc1,-1.9,23.7,-7.1,-6.66*,i,11.8
CCN(CC(=O)Nc1c(F)cccc1F)C(=O)c1ccc(N2CCCC2=O)cc1,-0.4,4.6,72.6,i,i,nt
CCC1(C)N=C(c2ccc3c(c2)OCO3)CC(c2ccccc2O)N1 (centres undefined),-1.5,43.1,-5.6,i,i,3.9
COC(=O)c1scc(C)c1N/N=C(\C)c1cc(F)c(Cl)cc1F,0.0,5.3,-10.1,i,i,42.0*
CN(CCOC(=O)c1cccc(Br)c1)C(C)(C)C,1.1,10.3,2.1,i,i,27.6*
CCN(CC)CCCN(Cc1cc2cc3c(cc2[nH]c1=O)OCO3)C(=S)NCCCN(C)C,0.8,-7.5,879.8*,i,i,14.9
CCC(c1nnnn1Cc1ccccc1)N1CCN(C(=O)c2ccco2)CC1 (centres undefined),0.5,1.2,-10.8,i,i,33.9*
Cc1ccc(NC(=O)CN(C)C(=O)COc2cccc3cccnc23)cc1,1.1,5.2,-24.6,i,i,63.8*
COc1cccc(OCC(O)CN2CCC(CN3C(=O)c4cccc5cccc(c45)C3=O)CC2)c1 (centres undefined),-0.6,20.4,2.5,i,i,-2.3
COc1cc(NC(=O)CN2CCN(c3ccccc3F)CC2)cc(OC)c1,-0.3,19.1,13.7,i,i,-1.0
